{
  "source": "PubChem BioAssay AID624348",
  "about": "(National Center for Advancing Translational Sciences (NCATS), 2012)",
  "note": "The source made the active and inactive calls.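 The calls were made as follows: active = concentration cutting cell viability by half at or below 20 µM after three days; inconclusive = half-viability concentration between 20 and 30 µM; inactive = half-viability concentration of 30 µM or more.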",
  "data": [
    {"experiment": "qHTS for Inducers of the Endoplasmic Reticulum Stress Response (ERSR) in Human Glioma: Hit Validation in Cytotoxic Counterscreen", "settings": "U87-MG glioma viability, CellTiter-Glo ATP luminescence, 72 h", "from_the_text": "Primary protein unfolding takes place for many diseases, including diabetes and hypoxia, , and triggers a reaction in the cells called ER stress response (ERSR). ). ERSR is designed as a repair mechanism, but ultimately leads to cell death via apoptosis if conditions triggering protein unfolding persist (1). The molecular clue to ERSR activation is the enhancement of the expression of key molecular chaperones, including the glucose regulated protein (GRP) 78. GRP78 is the main sensor for protein folding and the main actuator of the ERSR. In a collaboration between the Southern Research Institute and the NIH Chemical Genomics Center, a cell based screen was developed that reliably uses GRP78 as a sensor to identify small molecules as inducers of ERSR. In resting conditions, GRP78 binds proteins and acts as a natural repressor. Once unfolded proteins are present in the ER, GRP78 releases some of the repressors and binds to the unfolded proteins. The release of the repressors executes the ERSR program. Using a human glioma cell line in a miniaturized, luminescent format, a high-throughput screen was developed to identify actuators of the ERSR. This assay validates the hits identified in the primary screen in this cytotoxic counterscreen. Activity is undesirable in this assay. NIH Chemical Genomics Center [NCGC] NIH Molecular Libraries Probe Centers Network [MLPCN] MLPCN Grant: DA031669 Assay Submitter (PI): Maurizio Grimaldi, Southern Research Institute (1) Soboloff, J. and S. A. Berger (2002). \"Sustained ER Ca2+ depletion suppresses protein synthesis and induces activation-enhanced cell death in mast cells.\" J Biol Chem 277(16): 13812-20.\nWild type U87-MG are dispensed at density 1000 cells/well into Greiner white solid bottom 1536-well assay plates. […] The plates are incubated at room temperature for 10 minutes and read in a ViewLux high-throughput CCD imager (PerkinElmer), wherein end-point measurements of luminescence through the quantitation of the ATP content, an indicator of metabolically active cells, are acquired.", "values": [
      {"molecule": "Cc1ccc(-c2cc(NC(=O)C(C)Oc3ccc(C)c(C)c3)on2)cc1", "note": "(stereo not drawn)", "outcome": "inactive"},
      {"molecule": "CC(=O)N1CCOc2cc(S(=O)(=O)Nc3c(C)cccc3C(C)C)c(Cl)cc21", "outcome": "inactive"},
      {"molecule": "CC(C)Cc1nn2c(=O)cc(COC(=O)CNC(=O)c3ccc(C(C)(C)C)cc3)nc2s1", "outcome": "inactive"}
    ]}
  ]
}
